Reference: PubChem BioAssay (NCI)
The panel holds about 79,000 compounds, 15% with a hit somewhere; the sample as a whole holds those more often. Unmarked numbers belong to inactive results. Active and inactive are the calls of the source. Cut-off read from the data, not from the text of the source: active = growth inhibition above about 70%; inactive = the rest.

Assays:
[1] = NCI Yeast Anticancer Drug Screen. Data for the rad50 strain (AID 155);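 note: 0% = growth of vehicle-only cultures of the same strain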; conditions: S. cerevisiae rad50 strain growth inhibition; at 50.0 µM; stronger effect = higher value
In short: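 DNA repair mutant yeast, compound exposure, growth read-out; inhibition is taken relative to vehicle.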

[2] = NCI Yeast Anticancer Drug Screen. Data for the mec2-1 strain (AID 157); conditions: S. cerevisiae mec2-1 strain, at 50.0 µM, stronger effect = higher value
In short: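 Vehicle-treated cultures served as reference for growth inhibition of compound-exposed mec2-1 yeast.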

[3] = NCI Yeast Anticancer Drug Screen. Data for the sgs1 mgt1 strain (AID 161);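 note: 0% = growth of cultures given vehicle only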; conditions: S. cerevisiae sgs1 mgt1 strain, at 50.0 µM, stronger effect = higher value
In short: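 Test agents were incubated with a DNA-repair-mutant yeast strain. Growth was then read and compared against vehicle-treated controls.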

[4] = NCI Yeast Anticancer Drug Screen. Data for the cln2 rad14 strain (AID 165);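 note: 0% = growth equal to vehicle treated cultures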; conditions: S. cerevisiae cln2 rad14 strain, at 50.0 µM, stronger effect = higher value
In short: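 Each compound was tested on cln2 rad14 yeast. Inhibition of growth was calculated against vehicle-exposed controls.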

[5] = NCI Yeast Anticancer Drug Screen. Data for the bub3 strain (AID 167); conditions: S. cerevisiae bub3 mutant strain, at 50.0 µM, stronger effect = higher value
In short: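 In this screen, a yeast mutant lacking normal mitotic checkpoint function is challenged with compound. Relative growth versus vehicle gives the inhibition value.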

[6] = NCI Yeast Anticancer Drug Screen. Data for the mlh1 rad18 strain (AID 175); conditions: S. cerevisiae mlh1 rad18 strain growth inhibition; at 50.0 µM; stronger effect = higher value
In short: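 Vehicle-treated cultures served as the reference for growth inhibition in a yeast strain carrying DNA damage repair alterations exposed to each compound.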

| SMILES | growth inhibition [1] | growth inhibition [2] | growth inhibition [3] | growth inhibition [4] | growth inhibition [5] | growth inhibition [6] |
| --- | --- | --- | --- | --- | --- | --- |
| CCCCOP(=O)(/C=C/c1cccs1)OCCCC | 81.2% (active) | 37% | 79% (active) | 7.95% | 61.5% | 37.1% |
| O=C(CN1C(=O)c2ccccc2C1=O)OCCNCCCl | 98.2% (active) | 96.5% (active) | 98.1% (active) | 95.9% (active) | 97.4% (active) | 98.5% (active) |
| CC1CN1P(=O)(N1CCCC1)N1CC1C (stereo not given) | 5.25% | 15.1% | -20.3% | 6.5% | -1.5% | 13.4% |
| Cc1ccnc(NN=O)c1 | -2.35% | -18.8% | -6.75% | -1.05% | -17.1% | 2.25% |
| O=[N+]([O-])c1ccc(O)c(C=NCCN=Cc2cc([N+](=O)[O-])ccc2O)c1.[Ni+2] | -30.6% | 5.8% | -3.9% | -56.6% | -3.8% | -22.4% |
| O=[N+]([O-])c1ccc(SC2CCCCCCC2Br)c([N+](=O)[O-])c1 (stereo not given) | -16.9% | -13.5% | -0.5% | -33.6% | 8.95% | -18.4% |
| CCN(CC)CCN(CC)CC.CCN(CC)CCN(CC)CC.[Cu+2].[Cu+2].[O-][Cl+3]([O-])([O-])[O-].[OH3+].[OH3+] | -2.85% | 1.85% | -0.35% | 16.1% | 12.6% | 15.7% |
| CC(C)(C)NCC(COc1ccc([N+](=O)[O-])cc1)OP(c1ccccc1)c1ccccc1 (stereo not given) | 15.7% | 6.25% | 2.25% | 23.6% | 14.8% | 21.3% |
| Cc1ccc(C(=O)O[C@H](C(=O)O)[C@H](OC(=O)c2ccc(C)cc2)C(=O)O)cc1 | 18.1% | -4.05% | -19.6% | 10.4% | 2.6% | -11.1% |
| CCN(CC)CCc1ccncc1 | 12.6% | 10.1% | 6.65% | 30% | -5.05% | 9.65% |
| Nc1ccc(Cl)cc1.Nc1ccc(Cl)cc1.Nc1ccc(Cl)cc1.O=C([O-])C(=O)[O-].O=C([O-])C(=O)[O-].[H+].[Ru+5] | 18.4% | 20.7% | 13.3% | 27.5% | 26.6% | 34.5% |
| N.N.N.N.N.O=C([O-])C(=O)[O-].[Co+3].[O-][Cl+3]([O-])([O-])O.[O-][Cl+3]([O-])([O-])[O-] | -12.3% | 11.8% | -22.9% | 6.2% | 0.8% | -12.7% |
| CCc1ccc([N+](=O)[O-])cc1 | -9.25% | -12% | -19.7% | -29.4% | 1.35% | 10.5% |
| CCC(=O)C(CC(C)[N+](C)(C)C)(c1ccccc1)c1ccccc1 (stereo not given) | -3.05% | -4.95% | -4.6% | 3.35% | -18.5% | 6.5% |
| COc1ccc(C(O)(C(=O)OCCSC)c2ccc(OC)cc2)cc1 | -5.1% | 2.85% | -2.6% | -21.5% | 9% | 0.1% |
| COCCOC(=O)NCP(Cl)(CNC(=O)OCCOC)(CNC(=O)OCCOC)CNC(=O)OCCOC | -11.6% | -4.85% | -29.8% | -19.7% | -1.75% | -5.75% |
| COc1ccc2c(c1O)C1=CC(=O)CC[C@]13CCN(C)[C@H]3C2 | -14.1% | -38.3% | -14.2% | 6.15% | -15.2% | -10.2% |
| COCC(=O)CP(=O)(OC)OC | -20.6% | -19.6% | -11.6% | 18.6% | -14.7% | 1.35% |
| CC1(C)N=C(N)N=C(N)N1c1cccc(CCCCc2ccc(S(=O)(=O)F)c(Cl)c2)c1 | 99.5% (active) | 99.7% (active) | 99.5% (active) | 99.4% (active) | 99.3% (active) | 99.7% (active) |
| CNC(=O)N1CN(c2ccccc2)C2(CCN(CCCC3(c4ccc(F)cc4)OCCO3)CC2)C1=O | -16% | -9.5% | -4.4% | -8.8% | 8.3% | 1.05% |

| SMILES | growth inhibition [1] | growth inhibition [2] | growth inhibition [3] | growth inhibition [4] | growth inhibition [5] | growth inhibition [6] |
| --- | --- | --- | --- | --- | --- | --- |
| CC(=O)OC1CCC2(C)C(=CCC3C4C/C(=C\N5CCCC5)C(=O)C4(C)CCC32)C1 (stereo not given) | 51% | 99% (active) | 46.8% | 98.8% (active) | 97.2% (active) | 95.3% (active) |
| CCCCOC(=O)c1ccccc1C(=O)OCc1ccccc1 | -3.45% | -11.7% | -2.85% | -43.7% | 2.8% | -5.25% |
| C[n+]1ccc(/C=C\c2ccc(N(CCCl)CCCl)cc2)c2ccccc21 | 4.8% | 15.9% | 4% | 24.1% | 15.4% | 18.6% |
| CC(=O)O[C@H]1CC[C@]2(C)[C@H]3CC[C@]4(C)[C@@H](OC(C)=O)CC[C@H]4[C@@H]3[C@H](C=O)[C@]2(O)C1 | 7.9% | 4.35% | -8.6% | 4.25% | -0.75% | 8.7% |
| Oc1cc(N2CC2)c(O)cc1N1CC1 | 12.8% | 13.9% | 11.2% | -42.6% | -1.75% | 11.4% |
| CCOC(=O)C(C[Si](C)(C)C)P(=O)(OCC)OCC (stereo not given) | -24.6% | -21.9% | -58.4% | -28.6% | -26.7% | -33% |
| CC([Se])=Nc1ccc(Br)cc1 | 21.6% | 0.8% | -0.2% | -8.9% | -1.45% | 9.1% |
| C[C@H](O)CCC(=O)c1ccoc1 | -5.65% | -2.6% | -22.1% | 6.2% | -22.1% | -14.1% |
| O=S1(=O)CC2(N3CCOCC3)C3CCC(C3)C21 (stereo not given) | 24% | 4.6% | 0.6% | -0.4% | 9.15% | 11.6% |
| CC12CCC(OC3OC(CO)C(O)C(O)C3O)C=C1CCC1C2CCC2(C)C(c3ccc(=O)oc3)CCC12 (stereo not given) | 62.5% | 60% | 46.3% | 35.2% | 61.2% | 45.6% |
| CCC[P+](CCC)(CCC)CCCCCCCCCC[P+](CCC)(CCC)CCC | -2.65% | -13% | 2.05% | -21.2% | -1.15% | -0.5% |
| [CH3][Sb]1([Br])[CH2]CC[CH2]1 | 6.8% | 15.2% | 5.85% | -1.6% | -11.8% | 3.05% |
| Fc1ccccc1N=C=S | 4.55% | -12% | 5.65% | 18.1% | 14.6% | 2.75% |
| [O-][Cl+3]([O-])([O-])[O-].[O]=[Ru]=[O].c1ccc(-c2ccccn2)nc1.c1ccc(-c2ccccn2)nc1 | 21.9% | 20.9% | 22.4% | 14.2% | 13.7% | 27.4% |
| C[N+](C)(C)CC1CCc2ccccc2C1=O (stereo not given) | 89.2% (active) | 44.6% | 69.2% | 50.2% | 40.5% | 91.4% (active) |
| COc1ccc2c(c1)C1(C=N2)CCN(C(C)=O)CC1 | 3.25% | -17.1% | -16.4% | 17.1% | -9.75% | -24.8% |
| C/C=C/C(C)C1(CCC)C(=O)NC(=O)NC1=O (stereo not given) | 0.35% | 2.6% | -3.8% | -37.2% | 8.5% | -3.8% |
| COc1cc2c(ccc3c4cc(OC)c(OC)cc4c[n+](C)c23)cc1O | -21.7% | -17.9% | -9.9% | 16.4% | -23.8% | -65.8% |
| CCC1CN(CC(=O)c2ccc(Br)cc2)CCO1 (stereo not given) | 5.4% | 3.35% | 39.9% | 20.6% | 48.6% | 25% |
| [C-]#[O+].[C-]#[O+].[C-]#[O+].[C-]#[O+].[C-]#[O+].[C-]#[O+].[Fe].[Fe].c1ccc([P-]c2ccccc2[P-]c2ccccc2)cc1 (stereo not given) | 8.7% | 26.9% | -11.3% | 26.9% | 12.6% | 18.7% |
